Screening results (PubChem)
GAA850 FXN act – increases GAA850 frataxin promoter reporter activity. HEK293 lucGAA850 FXN promoter luciferase reporter, 24 h; percent of 10 µM SAHA response. 360,000 tested, 0.56% active. activation, % at 6 µM. AID 540364;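 active = activation above the average of all compounds screened plus 3 SD, cutoff fixed separately per campaign, cut at about 7.5% in these data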
HSF-1 act – increases HSF-1 driven luciferase reporter signal; NIH3T3-HGL HSF-1 luciferase reporter, MG132, 8 h; 100% = twice DMSO control signal; activation, % at 9 µM; 300,000 tested, 1.7% active; AID 504408;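 active = mean replicate activation of at least 50% with a set share of replicates each reaching 50%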
AHR activator – activates the human aryl hydrocarbon receptor. P35869. AHR-responsive luciferase reporter cells, luminescence. activation, % at 5 µM. 320,000 tested, 2.5% active; in the data active = activation above about 47%
Target sequence (P35869 whole entry, looked up): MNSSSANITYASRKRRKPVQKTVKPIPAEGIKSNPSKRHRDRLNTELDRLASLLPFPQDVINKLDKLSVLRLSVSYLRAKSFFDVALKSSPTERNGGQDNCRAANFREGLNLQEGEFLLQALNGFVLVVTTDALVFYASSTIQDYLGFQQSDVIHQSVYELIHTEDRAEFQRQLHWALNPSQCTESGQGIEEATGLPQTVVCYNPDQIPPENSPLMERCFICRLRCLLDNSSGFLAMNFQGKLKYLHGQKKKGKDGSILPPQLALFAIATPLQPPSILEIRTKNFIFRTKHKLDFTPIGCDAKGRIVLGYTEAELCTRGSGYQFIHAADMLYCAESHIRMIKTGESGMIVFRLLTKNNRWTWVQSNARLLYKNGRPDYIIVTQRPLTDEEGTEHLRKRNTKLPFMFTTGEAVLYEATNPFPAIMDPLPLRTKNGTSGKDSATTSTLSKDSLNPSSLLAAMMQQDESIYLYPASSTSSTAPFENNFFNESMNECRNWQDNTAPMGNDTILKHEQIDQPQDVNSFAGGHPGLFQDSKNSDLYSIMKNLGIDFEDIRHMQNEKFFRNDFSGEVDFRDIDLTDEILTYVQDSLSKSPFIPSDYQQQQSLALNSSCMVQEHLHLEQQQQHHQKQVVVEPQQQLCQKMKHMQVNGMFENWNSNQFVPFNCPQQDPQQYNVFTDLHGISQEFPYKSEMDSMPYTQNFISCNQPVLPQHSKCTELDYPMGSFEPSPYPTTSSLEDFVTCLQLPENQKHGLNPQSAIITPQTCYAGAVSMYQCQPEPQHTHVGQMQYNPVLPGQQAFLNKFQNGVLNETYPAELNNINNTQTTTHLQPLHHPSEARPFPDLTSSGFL
HSF1 inh – HSF1 inhibition; AID 2098; activity change, negative = inhibition, % at 7.5 µM (by protocol); NIH3T3-HGL HSE-luciferase, MG132-induced, luminescence 8 h; active compounds read low; 300,000 tested, 0.77% active;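 active = more than half of replicate wells show activity change below -50%, luminescence cut by over half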;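 note: luciferase reports HSF-1 transcriptional activity via heat shock element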
Large screens that a line does not name were inactive. Hits are enriched below; roughly 4.6% of the tested compounds scored in any of these assays.

N#C/C(=C(/O)COC(=O)c1ccc(C#N)cc1)c1nc2ccccc2s1	AHR activator 122
O=c1cc(-c2ccccc2)nc2n1Cc1ccccc1-2	AHR activator 110.6
CCOc1ccc2nc(NC(=O)c3cnccn3)sc2c1	HSF-1 act 99
O=C(/C=C/c1ccco1)NC(=S)Nc1cccc(C(=O)O)c1	none
CCOc1ccccc1NC(=O)N1CCc2ccccc2C1	AHR activator 68
O=C(CSc1nnc(NC(=O)c2ccc(F)cc2)s1)NC1CC1	none
COc1ccc(Nc2nccc3c2nnn3C)cc1	AHR activator 62
Cc1nc(-c2ccc(NC(=O)C3CCCCC3)cc2)cs1	HSF-1 act 57
Cc1ccc(NC(=O)CSC2=C(C#N)C(c3ccc4c(c3)OCO4)CC(=O)N2)cc1C (centres undefined)	none
Cc1cc2c(cc1C)NC(=O)CC(c1ccccc1)=N2	none (no result: HSF-1 act, AHR activator, HSF1 inh)
Cc1cc(C)c2cc(CN(CC3CCCO3)S(=O)(=O)c3ccc4c(c3)OCCO4)c(=O)[nH]c2c1 (centres undefined)	HSF-1 act 62
Nc1ccnn1Cc1ccncc1	none
COc1ccc2[nH]c(C(=O)O)c(CCC(=O)O)c2c1	none
O=C(Oc1cccc(C(=S)N2CCOCC2)c1)c1cc([N+](=O)[O-])cc([N+](=O)[O-])c1	none
COc1ccc(Nc2nc(-c3ccccc3)nc3ccccc23)cc1	none
C/C(=N\NC(=O)Nc1ccccc1)c1ccc2ccccc2c1	AHR activator 69.8
COc1ccc(C2=NOC(Cn3nc(C(=O)NCc4cccs4)cc3-c3ccccc3)C2)cc1 (centres undefined)	none
Cc1cc2nc(-c3cccnc3SCC(=O)NC(C)C)[nH]c2cc1C	AHR activator 54
Cc1cc(/C=C\c2ccccc2)nc2ccccc12	AHR activator 62
CCCSc1nnc(Sc2nnnn2-c2ccccc2)s1	HSF-1 act 123
COc1ccc(-c2c(C)nn3c(NC4CCCC4)cc(C)nc23)cc1OC	HSF-1 act 62
Cc1oc(-c2ccccc2F)nc1CN1CCC(C(=O)NC2CCCCCCC2)CC1	HSF-1 act 57 (no result: AHR activator)
CCCCc1nc2ccccc2c(N)c1CCC (tested in a mixture with another compound)	none
COc1cccc(CNc2ccc(N3CCC(C)CC3)cc2)c1OC	none
O=[N+]([O-])c1ccc(NN=Cc2cccc([N+](=O)[O-])c2)cc1	none (no result: HSF-1 act, AHR activator, HSF1 inh)
Oc1ccccc1Cc1c(O)ccc2ccccc12	HSF-1 act 101
Cc1ccccc1-n1c(=O)/c(=C\c2ccco2)s/c1=C(/C#N)C(=O)Nc1ccccc1	none
Cc1ccc(-n2c(C)cc(/C=C3\NC(=O)NC3=O)c2C)c(C)c1	none
c1ccc(OCc2nc(-c3cccs3)no2)cc1	HSF-1 act 59
CC(C)C(=O)N1CCCC1(C)C(=O)Nc1ccc(-n2cncn2)cc1 (centres undefined)	none (no result: HSF-1 act, AHR activator, HSF1 inh)
C=CCn1c(SCc2csc(-c3ccc(Cl)cc3)n2)nnc1-c1ccccc1OC	HSF-1 act 58
CCn1c(SCC(=O)NCCc2ccccc2)nc2sc3c(c2c1=O)CCN(C)C3	none (no result: HSF-1 act, HSF1 inh)
COc1ccc(OCCOC(=O)c2cccs2)cc1	HSF-1 act 63
Cc1sc(NC(=O)C2=COCCO2)nc1-c1ccc(Cl)cc1	AHR activator 65.2
COc1ccccc1NC(=O)Nc1nc(CC(=O)Nc2ccc(F)c(F)c2)cs1	AHR activator 52
CCCCNC(=O)c1ccc(NC(=O)C2CCCO2)cc1 (centres undefined)	none
CCOC(=O)C1CCCN(c2nc(C)nc3c2oc2ccccc23)C1 (centres undefined)	none
Cc1nc2ccc(Br)cc2c(=O)n1Cc1cccs1	HSF-1 act 54
CC(=O)c1c(C)[nH]c(C(=O)Nc2ccc3c(c2)OCCO3)c1C	AHR activator 54
Cc1nc(-c2ccncc2)sc1C(=O)Nc1ccc(Br)cc1	AHR activator 62.0
Cc1cc(SCC(=O)c2ccc3c(c2)OCO3)nc2ccccc12	AHR activator 64
COc1cc(C(=O)NNC(=S)NC(=O)c2ccc(F)cc2)cc(OC)c1OC	none
CCn1c(SCC(=O)NC2CC2)nnc1-c1csc(C)c1	none
Cc1ccc(-n2c3nc(=O)[nH]c(=O)c-3cc3cc([N+](=O)[O-])ccc32)cc1C	none
COc1ccc(C2c3[nH]c4ccccc4c3CCN2Cc2ccoc2)c(F)c1 (centres undefined)	AHR activator 47
COc1ccc(O)c(-c2[nH]ncc2C(=O)c2ccccc2)c1	none
O=C1c2ccccc2C(Nc2ccc3c(c2)OCCO3)N1c1ccccn1 (centres undefined)	HSF1 inh -70
Cc1ccc(S(=O)(=O)N/N=c2\oc3ccccc3cc2C(=O)Nc2cccc(C)c2)cc1	HSF-1 act 58 (no result: GAA850 FXN act)
C=CCc1ccccc1OCC(O)CN1CCN(CCN2C(=O)c3cccc4cccc(c34)C2=O)CC1 (centres undefined)	HSF-1 act 61
Cc1nnc(-c2cnn(C)c2N)n1Cc1ccccc1	none
O=C(NC1CCCC1)c1cc2ccccc2o1	none
CSc1ccc(-c2nnn(Cc3ccc(Br)cc3)n2)cc1	none
COc1cccc(C(=O)Nc2ccc(NC(=O)C3CCCCC3C(=O)O)cc2)c1 (centres undefined)	none
O=C(/C=C/c1ccco1)c1ccc(O)cc1	none (no result: GAA850 FXN act)
CC(=O)Nc1sc(C)c(C)c1CN1CCN(Cc2ccccc2)CC1	none
Cc1ccccc1-c1nnc(SCc2ccccc2F)o1	HSF-1 act 74
COc1cc2ccccc2cc1C(=O)NC1CCCC1	AHR activator 77 (no result: HSF-1 act, HSF1 inh)
CCCn1c(C)cc(C(=O)COc2ccc(C)nc2[N+](=O)[O-])c1C	none
O=C1NC(c2ccc3ccccc3c2)Nc2ccccc21 (centres undefined)	none (no result: HSF-1 act, AHR activator, HSF1 inh)
COc1ccc(-c2ccc(C(=O)NCCN(C)C)c3occc23)c(C)c1	none (no result: HSF-1 act, AHR activator, HSF1 inh)
O=C(NC(=S)Nc1ccc(NC(=O)c2cccs2)cc1)c1cc2ccccc2o1	none
COC(=O)c1cccc(NC(=O)c2cnoc2C)c1	none
COc1cccc(-n2nnnc2S(C)(=O)=O)c1	HSF-1 act 325
N#Cc1cc2c(nc1SCC(=O)N1CCOCC1)CCCCC2	HSF1 inh -67
CC(=O)Nc1nn(C)c2nc3cc(C)ccc3cc12	AHR activator 71
Cc1[nH]c2ccccc2c1/C=N/NC(=O)c1cc(-c2ccccc2)n[nH]1	AHR activator 59
C=CCn1c2ccccc2c2nnc(SCC(=O)O)nc21	HSF1 inh -60
